PubChem BioAssay AID720517 (National Center for Advancing Translational Sciences (NCATS), 2013)
Results filed as inconclusive are left out. Where a call stands in place of a potency, no number is given. Activity calls are given as the source filed them. Calls come from the whole dose curve; as a rule, active = well fitted activation curve with a large enough effect; inconclusive = small, poorly fitted or top-dose-only effect; inactive = flat fitted curve, though single readings scatter.

Assay: qHTS for Inhibitors of Cell Surface uPA Generation: FP59 Counterscreen for Cherry-picked Compounds
Conditions: FP59 anthrax toxin cytotoxicity counterscreen, cells; series mostly up to 115 µM

Compound | Potency
CN(C)C(=S)Nc1ccc(S(=O)(=O)N2CCCCC2)cc1 | inactive
Cc1nn(C)c(C)c1S(=O)(=O)N1CCC(C(=O)NC2CCCCCC2)CC1 | inactive
COc1ccc(C[C@@H]2OC3(C=CC(=O)C=C3)O[C@H]2Cc2ccc(OC)cc2)cc1 | inactive
CCc1ccc(OCC(=O)N(Cc2cccs2)C2CCS(=O)(=O)C2)cc1 (configuration not stated) | inactive
O=C(C1CCN(c2nnc(N3CCCC3=O)s2)CC1)N1CCN(c2cccc(C(F)(F)F)c2)CC1 | inactive
C=CCOC(=O)C1=C(C)NC(C)=C(C(=O)OCC=C)C1c1cn(-c2ccccc2)nc1-c1ccco1 | inactive
O=C(NNC(=O)C1CC(c2cccs2)=NO1)Nc1ccccc1 (configuration not stated) | inactive
COc1ccc(CCNC(=O)Cn2c(=O)n(-c3cc(F)ccc3F)c(=O)c3sccc32)cc1OC | inactive
COc1ccc(CCNC(=O)Cn2cccc2C(=O)c2ccccc2)c(OC)c1 | inactive
CC(C)OC(=O)Nc1ccc(-c2ccc(NC(=O)OC(C)C)cc2Cl)c(Cl)c1 | inactive
O=C(NCc1ccco1)/C(=C\c1cccs1)NC(=O)c1ccccc1 | inactive
Cc1cccc(Nc2ccc(NCc3ccccc3)nn2)c1 | inactive
COc1cccc(NC(=O)N2C3CCCC2CC(NC(C)=O)C3)c1 (configuration not stated) | inactive
Cc1nn2c(=O)cc(CSc3nc4ccccc4[nH]3)nc2s1 | inactive
CCOc1ccc(NS(=O)(=O)c2ccc(C(=O)N3CCC3)cc2)cc1 | inactive
CCCCOc1ccc(S(=O)(=O)N2CCCCC2)cc1 | inactive
Cc1ccc(Cl)cc1NC(=O)c1ccccc1OCC(=O)N1CCOCC1 | inactive
